Data from the supplement of paper PMC11732987, “Enantioselective OTUD7B fragment discovery through chemoproteomics screening and high-throughput optimisation” (Communications Chemistry, 2025).

What was measured:
Test in all cases: log2 ratio of Biotin-Ahx-Ub-VS probe labelling (fragment/DMSO); higher = less target engagement (more negative = stronger competition), active = hit call of the paper (q ≤ 0.05, log2 ratio ≤ -1)
Settings in all cases: compound concentration: 200 uM; treatment time: 3 h
USP19 = molecular target: T1, USP19 (UniProt O94966)
T1 sequence (whole entry): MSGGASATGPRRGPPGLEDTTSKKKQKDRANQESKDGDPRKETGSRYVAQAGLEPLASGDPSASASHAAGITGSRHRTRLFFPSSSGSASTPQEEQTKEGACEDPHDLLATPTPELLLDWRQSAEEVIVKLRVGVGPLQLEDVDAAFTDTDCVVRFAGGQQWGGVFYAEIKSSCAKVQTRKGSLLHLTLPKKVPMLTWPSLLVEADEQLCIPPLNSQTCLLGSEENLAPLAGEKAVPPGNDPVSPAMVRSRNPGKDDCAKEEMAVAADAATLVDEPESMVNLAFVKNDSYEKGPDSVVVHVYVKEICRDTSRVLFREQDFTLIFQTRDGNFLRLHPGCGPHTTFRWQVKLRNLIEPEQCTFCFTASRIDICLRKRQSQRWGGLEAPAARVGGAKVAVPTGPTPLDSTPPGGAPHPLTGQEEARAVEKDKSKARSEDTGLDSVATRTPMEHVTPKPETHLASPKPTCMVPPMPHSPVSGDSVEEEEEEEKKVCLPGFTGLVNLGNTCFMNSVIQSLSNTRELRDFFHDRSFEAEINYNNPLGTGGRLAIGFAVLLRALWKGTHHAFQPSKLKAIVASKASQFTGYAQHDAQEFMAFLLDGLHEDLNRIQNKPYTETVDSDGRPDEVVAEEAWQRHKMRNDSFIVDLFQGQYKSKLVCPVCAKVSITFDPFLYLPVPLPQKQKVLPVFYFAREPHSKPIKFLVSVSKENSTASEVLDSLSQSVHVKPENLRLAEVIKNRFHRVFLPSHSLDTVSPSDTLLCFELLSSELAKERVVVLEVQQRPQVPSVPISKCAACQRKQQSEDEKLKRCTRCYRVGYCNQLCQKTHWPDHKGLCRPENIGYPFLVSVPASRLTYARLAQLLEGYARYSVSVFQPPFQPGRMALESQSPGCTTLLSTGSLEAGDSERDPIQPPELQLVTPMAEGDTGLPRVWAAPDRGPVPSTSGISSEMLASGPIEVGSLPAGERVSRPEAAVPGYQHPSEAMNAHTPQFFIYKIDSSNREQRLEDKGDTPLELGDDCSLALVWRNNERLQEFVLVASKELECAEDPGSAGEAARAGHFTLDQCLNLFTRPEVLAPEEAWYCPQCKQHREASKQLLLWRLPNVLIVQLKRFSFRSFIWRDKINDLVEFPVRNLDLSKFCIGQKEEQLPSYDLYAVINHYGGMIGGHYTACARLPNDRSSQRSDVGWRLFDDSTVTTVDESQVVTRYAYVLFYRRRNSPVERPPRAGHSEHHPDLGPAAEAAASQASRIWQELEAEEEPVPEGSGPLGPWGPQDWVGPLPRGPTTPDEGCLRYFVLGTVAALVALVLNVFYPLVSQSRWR
How it was run: (§1)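 In triplicate, 495 µg of HEK293T lysate per sample was incubated with fragment at 200 µM or vehicle for 3 h. Biotin-Ahx-Ub-VS was then added to 0.5 µM final for 1 h, and labelled DUBs were captured with NeutrAvidin, digested with LysC and trypsin, and measured by diaPASEF LC-MS/MS. Data are average log2 fragment/vehicle ratios by unpaired t-test from global-median-normalised Spectronaut label-free quantities, restricted to proteins with ≥2 unique peptides.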

USP24 = USP24 (UniProt Q9UPU5)
How it was run: as §1

USP25 = molecular target: T2, USP25 (UniProt Q9UHP3)
T2 sequence (whole entry): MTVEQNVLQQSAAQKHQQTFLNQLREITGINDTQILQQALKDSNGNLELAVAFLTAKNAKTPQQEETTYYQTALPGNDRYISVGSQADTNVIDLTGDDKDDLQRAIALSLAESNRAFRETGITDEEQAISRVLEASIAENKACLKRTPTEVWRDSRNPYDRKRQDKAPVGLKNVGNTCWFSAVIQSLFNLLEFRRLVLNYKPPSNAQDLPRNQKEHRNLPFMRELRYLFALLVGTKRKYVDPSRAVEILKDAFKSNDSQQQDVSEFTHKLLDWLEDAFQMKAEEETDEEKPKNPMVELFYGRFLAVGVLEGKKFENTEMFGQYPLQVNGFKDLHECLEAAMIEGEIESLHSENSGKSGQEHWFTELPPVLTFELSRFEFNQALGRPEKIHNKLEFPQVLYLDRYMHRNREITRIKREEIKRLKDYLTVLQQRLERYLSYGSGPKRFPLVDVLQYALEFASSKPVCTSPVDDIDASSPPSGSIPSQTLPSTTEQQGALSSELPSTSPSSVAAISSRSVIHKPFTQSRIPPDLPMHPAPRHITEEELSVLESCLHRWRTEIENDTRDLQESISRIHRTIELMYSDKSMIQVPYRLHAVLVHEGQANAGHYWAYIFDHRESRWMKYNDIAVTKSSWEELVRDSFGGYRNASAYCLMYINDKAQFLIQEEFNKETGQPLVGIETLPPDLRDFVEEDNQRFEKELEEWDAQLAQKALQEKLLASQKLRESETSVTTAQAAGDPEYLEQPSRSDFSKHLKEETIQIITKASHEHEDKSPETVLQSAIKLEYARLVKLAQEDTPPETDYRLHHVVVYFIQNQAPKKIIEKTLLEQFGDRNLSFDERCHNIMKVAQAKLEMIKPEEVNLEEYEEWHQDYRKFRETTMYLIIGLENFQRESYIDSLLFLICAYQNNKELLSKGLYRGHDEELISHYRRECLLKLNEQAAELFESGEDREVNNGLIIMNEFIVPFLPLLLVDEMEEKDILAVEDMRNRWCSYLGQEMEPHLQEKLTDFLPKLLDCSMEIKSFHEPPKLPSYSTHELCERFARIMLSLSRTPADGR
How it was run: as §1

USP28 = molecular target: T3, USP28 (UniProt Q96RU2)
T3 sequence (whole entry): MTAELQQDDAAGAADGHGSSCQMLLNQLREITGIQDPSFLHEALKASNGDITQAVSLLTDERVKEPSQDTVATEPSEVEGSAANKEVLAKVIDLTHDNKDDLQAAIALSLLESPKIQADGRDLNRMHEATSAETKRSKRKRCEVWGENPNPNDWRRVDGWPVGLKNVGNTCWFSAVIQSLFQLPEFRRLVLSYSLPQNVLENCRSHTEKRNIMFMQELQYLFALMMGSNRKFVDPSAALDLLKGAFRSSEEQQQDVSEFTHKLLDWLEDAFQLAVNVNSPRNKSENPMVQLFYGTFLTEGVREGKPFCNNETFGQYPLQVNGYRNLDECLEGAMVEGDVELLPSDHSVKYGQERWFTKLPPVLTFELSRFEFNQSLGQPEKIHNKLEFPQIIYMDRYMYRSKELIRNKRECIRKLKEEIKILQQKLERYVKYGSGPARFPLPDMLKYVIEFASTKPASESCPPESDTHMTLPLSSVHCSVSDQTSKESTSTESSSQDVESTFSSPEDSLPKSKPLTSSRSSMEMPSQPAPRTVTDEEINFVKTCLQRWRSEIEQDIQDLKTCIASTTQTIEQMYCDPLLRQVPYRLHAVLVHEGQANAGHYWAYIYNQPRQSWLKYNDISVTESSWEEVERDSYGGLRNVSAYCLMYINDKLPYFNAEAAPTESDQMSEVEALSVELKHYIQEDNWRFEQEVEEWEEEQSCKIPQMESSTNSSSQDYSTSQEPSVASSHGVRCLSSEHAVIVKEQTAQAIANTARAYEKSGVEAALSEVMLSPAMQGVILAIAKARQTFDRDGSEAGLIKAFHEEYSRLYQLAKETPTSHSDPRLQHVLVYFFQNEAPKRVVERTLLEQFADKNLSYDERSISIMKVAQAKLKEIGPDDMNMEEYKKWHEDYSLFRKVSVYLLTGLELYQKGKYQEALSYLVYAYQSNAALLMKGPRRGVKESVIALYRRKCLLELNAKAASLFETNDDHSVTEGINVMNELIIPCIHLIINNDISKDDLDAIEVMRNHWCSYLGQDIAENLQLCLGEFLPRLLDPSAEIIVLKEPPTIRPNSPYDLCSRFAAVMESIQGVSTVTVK
How it was run: as §1

Measured: log2 ratio of Biotin-Ahx-Ub-VS probe labelling

USP24, sequence (Q9UPU5 whole entry): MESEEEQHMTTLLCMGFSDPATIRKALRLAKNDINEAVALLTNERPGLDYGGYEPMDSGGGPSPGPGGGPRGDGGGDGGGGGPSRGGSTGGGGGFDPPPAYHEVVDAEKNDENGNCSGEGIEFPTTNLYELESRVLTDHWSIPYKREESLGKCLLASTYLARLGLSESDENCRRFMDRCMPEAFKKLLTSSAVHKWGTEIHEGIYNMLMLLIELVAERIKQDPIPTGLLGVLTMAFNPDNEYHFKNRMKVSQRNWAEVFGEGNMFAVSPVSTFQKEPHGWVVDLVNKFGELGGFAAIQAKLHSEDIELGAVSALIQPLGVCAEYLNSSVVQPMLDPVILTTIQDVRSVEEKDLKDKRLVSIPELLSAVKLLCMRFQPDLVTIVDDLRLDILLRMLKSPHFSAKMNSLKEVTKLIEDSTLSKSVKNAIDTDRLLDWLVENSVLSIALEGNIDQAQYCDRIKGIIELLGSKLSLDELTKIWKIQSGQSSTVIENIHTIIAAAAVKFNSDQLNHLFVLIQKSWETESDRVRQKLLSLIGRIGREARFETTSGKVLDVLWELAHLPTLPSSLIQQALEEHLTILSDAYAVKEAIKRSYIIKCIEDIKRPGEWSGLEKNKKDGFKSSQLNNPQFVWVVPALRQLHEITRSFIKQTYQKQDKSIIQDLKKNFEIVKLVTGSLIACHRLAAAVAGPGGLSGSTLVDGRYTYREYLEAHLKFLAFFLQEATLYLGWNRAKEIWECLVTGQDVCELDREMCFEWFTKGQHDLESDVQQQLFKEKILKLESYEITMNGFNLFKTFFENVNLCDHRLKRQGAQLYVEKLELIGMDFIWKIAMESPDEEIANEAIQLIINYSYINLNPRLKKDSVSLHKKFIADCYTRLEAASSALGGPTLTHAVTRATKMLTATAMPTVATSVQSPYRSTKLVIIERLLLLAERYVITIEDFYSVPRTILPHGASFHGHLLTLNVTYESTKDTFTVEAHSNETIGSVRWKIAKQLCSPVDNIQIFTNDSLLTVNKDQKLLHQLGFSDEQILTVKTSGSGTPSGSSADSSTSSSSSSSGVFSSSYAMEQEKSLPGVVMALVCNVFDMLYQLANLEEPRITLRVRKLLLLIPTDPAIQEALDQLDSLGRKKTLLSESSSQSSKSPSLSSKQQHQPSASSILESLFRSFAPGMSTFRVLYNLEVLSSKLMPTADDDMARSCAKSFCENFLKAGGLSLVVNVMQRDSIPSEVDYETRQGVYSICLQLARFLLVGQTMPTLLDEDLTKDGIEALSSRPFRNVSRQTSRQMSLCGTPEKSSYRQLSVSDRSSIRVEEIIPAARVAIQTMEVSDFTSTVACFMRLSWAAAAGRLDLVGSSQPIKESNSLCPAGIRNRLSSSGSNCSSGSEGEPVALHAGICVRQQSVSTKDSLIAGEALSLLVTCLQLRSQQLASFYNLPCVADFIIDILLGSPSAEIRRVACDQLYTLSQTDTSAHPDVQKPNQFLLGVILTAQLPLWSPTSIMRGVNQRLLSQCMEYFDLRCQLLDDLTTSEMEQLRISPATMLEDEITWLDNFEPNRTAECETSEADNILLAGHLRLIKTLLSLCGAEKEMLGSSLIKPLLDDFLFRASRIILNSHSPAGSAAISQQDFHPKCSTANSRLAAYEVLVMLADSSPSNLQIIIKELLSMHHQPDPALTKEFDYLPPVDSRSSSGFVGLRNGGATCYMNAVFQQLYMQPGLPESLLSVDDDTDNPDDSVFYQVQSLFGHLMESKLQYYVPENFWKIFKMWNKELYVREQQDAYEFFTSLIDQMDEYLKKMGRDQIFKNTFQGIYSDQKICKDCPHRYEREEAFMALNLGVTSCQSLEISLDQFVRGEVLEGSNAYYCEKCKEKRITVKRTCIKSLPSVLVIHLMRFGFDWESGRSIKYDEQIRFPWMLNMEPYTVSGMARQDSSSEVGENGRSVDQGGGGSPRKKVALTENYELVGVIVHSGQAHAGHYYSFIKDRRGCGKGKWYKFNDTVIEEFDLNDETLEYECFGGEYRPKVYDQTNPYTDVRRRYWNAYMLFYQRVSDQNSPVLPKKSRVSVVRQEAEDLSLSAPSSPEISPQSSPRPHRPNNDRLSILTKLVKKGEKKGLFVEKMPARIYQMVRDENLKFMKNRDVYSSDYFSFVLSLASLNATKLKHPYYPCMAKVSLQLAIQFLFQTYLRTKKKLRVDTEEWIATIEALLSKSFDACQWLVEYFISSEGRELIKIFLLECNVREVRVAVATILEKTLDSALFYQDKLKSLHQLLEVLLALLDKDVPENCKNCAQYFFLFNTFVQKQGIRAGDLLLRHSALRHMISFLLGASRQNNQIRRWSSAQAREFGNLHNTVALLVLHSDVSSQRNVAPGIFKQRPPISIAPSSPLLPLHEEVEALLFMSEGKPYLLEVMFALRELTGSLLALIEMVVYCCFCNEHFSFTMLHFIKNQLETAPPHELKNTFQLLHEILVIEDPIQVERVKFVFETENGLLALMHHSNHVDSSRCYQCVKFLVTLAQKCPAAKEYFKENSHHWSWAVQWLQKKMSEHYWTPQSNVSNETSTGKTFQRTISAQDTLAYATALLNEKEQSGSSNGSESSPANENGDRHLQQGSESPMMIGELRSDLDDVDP

O=C(CCl)NCc1ccc2c(c1)OCO2
inactive: USP19 -0.272 | USP24 -0.3 | USP25 -0.0121 | USP28 -0.566
